Laboratory results: the supplement of paper PMC3334620
The full ranking holds about 33,000 sequences; the median of “E-score (-0.5 to 0.5)” is about -0.043, and the highest 2% start at about 0.37. Shown is part of a subset that was picked to be rich in the highest values.

Target: T1, Upc2 (UniProt Q12151)
T1 sequence: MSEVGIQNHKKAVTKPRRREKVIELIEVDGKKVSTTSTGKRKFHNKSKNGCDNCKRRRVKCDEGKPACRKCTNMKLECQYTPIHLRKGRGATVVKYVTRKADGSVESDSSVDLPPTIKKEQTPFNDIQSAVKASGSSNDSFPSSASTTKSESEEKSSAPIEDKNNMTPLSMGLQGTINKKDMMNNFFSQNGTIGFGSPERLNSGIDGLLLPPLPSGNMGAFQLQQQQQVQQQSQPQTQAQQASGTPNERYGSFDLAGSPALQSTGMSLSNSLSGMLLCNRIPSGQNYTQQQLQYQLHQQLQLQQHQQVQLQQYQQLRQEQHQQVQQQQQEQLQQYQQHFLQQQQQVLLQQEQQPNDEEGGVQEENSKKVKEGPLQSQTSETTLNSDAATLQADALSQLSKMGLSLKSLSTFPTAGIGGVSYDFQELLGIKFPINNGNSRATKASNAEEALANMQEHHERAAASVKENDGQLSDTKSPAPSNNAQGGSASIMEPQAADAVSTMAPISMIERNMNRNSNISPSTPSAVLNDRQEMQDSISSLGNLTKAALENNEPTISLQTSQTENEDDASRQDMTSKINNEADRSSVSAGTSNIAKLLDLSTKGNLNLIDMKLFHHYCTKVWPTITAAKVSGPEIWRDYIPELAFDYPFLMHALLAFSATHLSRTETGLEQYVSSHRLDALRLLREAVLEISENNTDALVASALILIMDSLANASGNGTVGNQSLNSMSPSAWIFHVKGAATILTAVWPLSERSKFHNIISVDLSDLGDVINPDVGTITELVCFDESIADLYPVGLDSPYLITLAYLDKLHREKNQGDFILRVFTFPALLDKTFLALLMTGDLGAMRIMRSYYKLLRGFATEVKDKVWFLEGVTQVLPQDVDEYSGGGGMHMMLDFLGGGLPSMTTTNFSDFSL
Test: PBM E-score (8-mer binding enrichment) (E-score (-0.5 to 0.5)); higher = stronger / more preferred TF binding
Details: protein concentration: 200 nM; construct: GST-full length
Description: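 Universal 'all 10-mer' protein binding microarrays (Agilent AMADID 015681) probed with GST-tagged S. cerevisiae TFs (full-length or DBD) made by in vitro transcription/translation (PURExpress), about 100-200 nM. Bound TF was detected with fluorescent anti-GST. Each ungapped 8-mer (which stands for itself and its reverse complement) is scored by the PBM enrichment score (E-score), a modified Wilcoxon-Mann-Whitney statistic from -0.5 to +0.5, computed with the Universal PBM Analysis Suite. Scale: above 0.35 generally sequence-specific binding.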

Sequence | PBM E-score
CCACCGTC | -0.227
TGTCGGAA | 0.0576
CGCTAAAC | 0.345
ACTCGCCC | -0.205
GAGCTTGC | -0.231
CAAGCCTA | -0.0953
CCGTCGCG | 0.132
GCTTAGCA | -0.00347
ACATTTTA | 0.187
ATCTCGTA | 0.464
AGTTTAAG | 0.0878
CCCGTACA | 0.398
GGATGGCA | 0.0444
ATGTTTAA | 0.067
ATCCCCTC | -0.0985
ATAGTCTG | -0.124
CTACGGCA | 0.0153
AAAGCATC | 0.0386
TGAAAAAA | 0.0284
GCACGAAA | 0.127
CCTCGGAC | 0.199
AACGAGGG | 0.43
GTGGGTCA | -0.327
CAACCAGC | -0.203
GGAACGCC | 0.013
CCCTTATC | -0.205

Sequence | PBM E-score
ACGTATCG | 0.22
CCGACGCG | 0.16
AAAACGAT | 0.265
ATCGTAGC | 0.356
CCGACGTA | 0.225
ACCGAGCT | 0.186
CGCTACAG | -0.105
GATCGTAC | 0.442
ACCGATCT | -0.0555
ATGTACCG | -0.03
ATGACTAC | 0.0234
ACCACGTG | 0.0941
CTCGTACC | 0.481
ATATACTG | 0.0777
AGCTCGTA | 0.473
AAGGTAAT | 0.0547
CACGAGTA | 0.126
GAAATTCC | -0.186
CGCATACA | 0.114
ATGTACTA | 0.0361
ACGTACAA | 0.309
CAATACGC | 0.0949
CCTAAGGA | -0.0656
GGTTCGTA | 0.445
ACGACGGG | 0.415
CCTGAACA | -0.0282

Sequence | PBM E-score
ATCCGTAC | 0.366
CGTCGTTC | 0.464
ACTTTACG | 0.409
CTGGGGCA | -0.2
CCCTATAC | 0.342
CCGAGGCG | 0.129
GAGAGTAC | 0.0133
AGTACGAG | 0.428
AACGATTG | 0.391
CCCTCGTA | 0.465
GACGTTTA | 0.366
CGTTCAAC | 0.382
ACGAGTAT | 0.376
ATTCGTAA | 0.399
AGCTACTC | -0.129
CACTCAGC | -0.223
AACGTCGT | 0.38
CACGAAAC | 0.0525
CATACGGA | 0.365
ACGAAACA | 0.339
GATTCGTA | 0.438
GTGAACAA | 0.128
AGTTTATC | 0.115
GGCGTACA | 0.269
TGAATGCA | -0.0537
GCTTCACA | -0.124

Sequence | PBM E-score
CCTCAGTA | -0.0614
ACGTATTG | 0.209
AGTATGCC | -0.189
CCTTACAA | -0.227
ACGTTCAA | 0.238
TAACGACA | 0.381
CACTGTGC | -0.118
CATTGCGA | -0.0248
CGTACAAC | 0.439
ACAGCGGT | -0.15
ATCCTTAC | -0.0381
AGAGTAAT | -6e-05
CACGACAA | 0.0377
CGCCTTAG | -0.169
ATCGTTTC | 0.401
ACATTCGA | 0.0307
GGACGACA | -0.266
GATCGTAA | 0.396
CCCTATAA | -0.00945
AGTGAGAC | -0.0557
TAACGAGA | 0.391
ACACCATC | -0.205
AACCGAGC | 0.325
CTGAACGA | 0.472
ACCGTATG | 0.381
GCCTCGGA | 0.135

Sequence | PBM E-score
CCGTATAA | 0.483
AGCAAGTC | -0.148
CTGTACGC | 0.375
AACCTAAC | -0.0536
ATTTGCTG | 0.0559
TAAAGCCA | 0.0825
ACGAGGTA | 0.382
GCGAGGCC | 0.2
CTAAGCGA | 0.416
TCACCTGA | -0.284
ACCGTAAA | 0.368
CTAATTCA | -0.0938
ACTCTTAG | -0.149
CGTTTGGC | 0.409
ACTATCAC | 0.0913
AGATAAAG | -0.0496
GCACGAGC | -0.0167
ATCGAATA | 0.211
AATCAAAA | -0.0286
AGTTTACC | 0.0436
GACGATAA | 0.111
ATTAACGG | 0.185
ATGGCTCA | -0.1
GGACTACA | -0.219
GCAGTTAA | 0.0277
ACAAAGGA | -0.0862

Sequence | PBM E-score
GGCAAGGA | -0.205
TGTACACA | 0.0892
ATTTTACG | 0.394
TGTACAAA | 0.0122
ATTGTACG | 0.428
AACGAAGC | 0.408
ACGTAAAG | 0.308
CCTACAGC | -0.334
AGGCCGTA | 0.355
ATCCCGTG | 0.0975
CGGACTAC | -0.113
AAGGTGGA | -0.0852
CTAAGTTC | -0.0418
ACTTATGG | -0.159
AGCATTAT | -0.183
CGTAAAAA | 0.404
AGCTATGG | -0.158
AACAAGGC | -0.167
GGTTCCCA | -0.0861
CTGTTAGC | -0.142
AACGTATA | 0.443
GCGTTTCC | 0.0493
CATACGCC | 0.307
CAGCTAGG | -0.352
CGTACCAC | 0.407
CCGGGGAA | -0.23

Sequence | PBM E-score
TCAGATGA | -0.197
CGACGAGC | 0.0758
CAGCTATA | 0.0617
CGTCGTTA | 0.376
AAAGATTC | 0.0374
AACGAAGA | 0.424
CCCTGTAG | -0.234
AACCTCGA | 0.0605
GGATACCA | -0.0879
CGCCAGCA | -0.169
GACGGTGC | 0.0569
AAGCTAGA | -0.166
GCGAATTA | 0.179
CCTTGGAC | -0.0581
ACCGATCC | -0.0521
AATGACCC | -0.157
CATATACC | -0.0116
GCGCTCCA | -0.195
AACTTTCC | -0.281
ATATACGC | 0.387
